# A selection: hits, their analogues and other compounds. The true share with any hit is near 12%.
# PLK1 PBD block – qHTS for Inhibitors of PLK1-PDB (polo-like kinase 1 - polo-box domain): Primary Screen | Serine/threonine-protein kinase PLK1 (Homo sapiens), P53350 | Plk1 PBD binding of FITC phosphopeptide, fluorescence polarization | Potency, µM, for the others: max response, negative = inhibition, hits mostly inhibitors | 360,000 compounds, 2.8% hits; also: potency is read from the fitted curve at half-maximal effect; series mostly up to about 57 µM; % is scaled to controls: 0 for no effect and ±100 for the full control effect; nearly all actives have a fitted effect of over 65% in size
# HP1b binding inh – HTS for Inhibitors of HP1-beta Chromodomain Interactions with Methylated Histone Tails. Chromobox protein homolog 1 (Homo sapiens), P83916. AlphaScreen HP1-beta / biotin-H3K9me3 peptide binding. Potency, µM (highest dose often 114 µM), for the others: top-dose activity change, negative = inhibition, hits mostly inhibitors. 390,000 compounds, 0.56% hits. AID 540317, 2011; also: potency is read from the fitted curve at half-maximal effect; nearly all actives have a fitted effect of over 70% in size
# Target sequence (P83916 whole entry, looked up): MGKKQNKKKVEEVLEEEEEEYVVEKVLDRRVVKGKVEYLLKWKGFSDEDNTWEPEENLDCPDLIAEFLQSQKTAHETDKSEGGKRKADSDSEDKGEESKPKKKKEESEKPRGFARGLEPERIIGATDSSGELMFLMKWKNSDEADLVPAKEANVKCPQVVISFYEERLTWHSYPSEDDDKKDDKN
#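 AlphaScreen: HP1-beta (50 nM) preformed 30 min with biotin-H3(1-18)K9me3 peptide (50 nM) in PBS pH 7.4, 0.01% Tween-20. Compound added for 30 min at RT, then streptavidin donor/nickel chelate acceptor beads (10 ug/mL) for 30 min.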
# PI5P4K alpha inh – qHTS for Inhibitors of phosphatidylinositol 5-phosphate 4-kinase (PI5P4K); Phosphatidylinositol 5-phosphate 4-kinase type-2 alpha (Homo sapiens), P48426; PI5P4Kalpha enzyme, ADP-Glo luminescence, 60 min; stronger effect = lower value; max response, %; 330,000 compounds, 1.2% hits; AID 652105, 2013; active = max response of -50% or lower; inconclusive = between -30% and -50%; inactive = -30% or higher; also: value at the top dose of about 77 µM; % is scaled to controls: 0 for no effect and ±100 for the full control effect
#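 qHTS, 1536-well: enzyme/substrate mix, compound by pin tool, 5 microM ATP final; RT 60 min; ADP-Glo reagents 1 (45 min) then 2 (30 min); luminescence.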
# JMJD2A Tudor inh – qHTS Assay for Inhibitors of JMJD2A-Tudor Domain. AlphaScreen JMJD2A-Tudor / H3K4me3 peptide binding. Potency, µM (titrated, usually from 114 µM), without a hit: at the top dose activity change, negative = inhibition, hits mostly inhibitors. 390,000 compounds, 4.4% hits; also: potency is read from the fitted curve at half-maximal effect; % is scaled to controls: 0 for no effect and ±100 for the full control effect; nearly all actives have a fitted effect of over 50% in size
# G9a block – qHTS Assay for Inhibitors of Histone Lysine Methyltransferase G9a; Histone-lysine N-methyltransferase EHMT2 (Homo sapiens), Q96KQ7; G9a H3K9 monomethylation, AlphaScreen, 2 h; Potency, µM (doses to about 102 µM), inactives show top-dose activity, negative = inhibition, actives largely listed as inhibitors; 350,000 compounds, 8.8% hits; AID 504332, 2011; also: potency is read from the fitted curve at half-maximal effect; % is scaled to controls: 0 for no effect and ±100 for the full control effect; nearly all actives have a fitted effect of over 75% in size
# Target sequence (Q96KQ7 913-1193 limits assumed): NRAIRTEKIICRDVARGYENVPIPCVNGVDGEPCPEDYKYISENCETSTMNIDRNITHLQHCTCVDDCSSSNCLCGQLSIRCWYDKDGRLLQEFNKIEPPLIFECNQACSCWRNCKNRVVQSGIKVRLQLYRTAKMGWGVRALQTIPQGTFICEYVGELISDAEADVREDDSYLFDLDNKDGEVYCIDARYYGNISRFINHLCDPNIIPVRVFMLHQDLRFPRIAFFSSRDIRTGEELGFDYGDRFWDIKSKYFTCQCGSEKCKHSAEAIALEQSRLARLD
#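 Compounds were preincubated with 20 nM G9a for 15 min, after which biotinylated H3K9 peptide (500 nM) and SAM (20 uM) started a 2 h room-temperature reaction. Monomethylated product was quantified by antibody-based AlphaScreen chemiluminescence.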
# BAZ2B inh – qHTS Assay for Inhibitors of BAZ2B; 360,000 compounds, 4.4% hits; AID 504333, 2011; AlphaScreen BAZ2B-H3K14Ac peptide displacement; Potency, µM (highest dose often 114 µM), without a hit: at the top dose activity change, negative = inhibition, actives largely listed as inhibitors; also: potency is read from the fitted curve at half-maximal effect; % is scaled to controls: 0 for no effect and ±100 for the full control effect; nearly all actives have a fitted effect of over 60% in size
#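 AlphaScreen luminescence quantifies BAZ2B engagement of H3K14Ac peptide; the protein and biotinylated peptide are both at 50 nM final, buffer PBS pH 7.4 with 0.01% Tween-20, all steps at room temperature.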
# An asterisk follows results filed as active; u = inconclusive; x = not tested or not shown; [ ] = another dose, or the depositor's remark. Unless noted, calls follow the shape of the dose curve; as a rule, active = well fitted curve in the direction sought with a large enough effect; inconclusive = small, poorly fitted or top-dose-only effect, or another doubt; inactive = no such curve, though single readings can be large; an effect the other way counts as inactive or inconclusive.
SMILES,PLK1 PBD block,HP1b binding inh,PI5P4K alpha inh,JMJD2A Tudor inh,G9a block,BAZ2B inh
COc1ccc(C)cc1NC(=O)c1nnn(CC(=O)Nc2c(C)cccc2C)c1N,x,20%,x,-4%,-5%[59 µM],8%[57.1 µM]
Cc1cc(OC(=O)c2ccc3ccccc3c2)c([N+](=O)[O-])c(=O)[nH]1,-17%,30%,-13,-29%,45µM*,-22%
COC(=O)N1CCN(c2ccc(OC)cc2)CC1,-1%,16%,x,-11%,u,20%
COc1ccccc1-c1cc(NCc2ccccc2)ncn1,x,x,x,x,3%[0.501 µM],x
Cc1[nH]c(=O)c(C#N)c2c1CCCC2,-6%,6%,x,1%,-25%,9%
Cc1ccc(-c2csc3ncn(CC#N)c(=O)c23)cc1C,-8%,u,-91*,50µM*,u,50µM*
CN1CCN(CC(=O)Nc2nnc(-c3cccs3)s2)CC1,1%,4%,2,11µM*,u,-4%
CCOC(=O)c1cc(S(=O)(=O)Nc2ccc(C)cc2Cl)[nH]n1,x,13%[57 µM],x,-33%,8.9µM*,79µM*
S=c1[nH]nc(-c2ccco2)n1/N=C/c1ccc(Cl)cc1Cl,u,-21%,x,40µM*,u,u
COc1ccc(OCC(=O)Nc2cccc(-c3nc4ccccc4s3)c2C)cc1,x,66%,x,3%,30%[59 µM],2%
c1ccc(Cn2ncc3c(NCc4ccco4)ncnc32)cc1,1%,21%,x,u,45µM*,79µM*
OCc1cccc(-c2csc(C(O)c3ccccc3)n2)c1 (stereo not drawn),-1%,x,-2,x,x,x
Cc1nn(Cc2ccccc2)c(C)c1/C=N/NC(=O)CNc1cccc(C(F)(F)F)c1,4%,16%,20,-32%,9%[59 µM],-37%
COC(=O)c1c[nH]c2c1-c1cc(C(=O)OCc3ccccc3)n(S(=O)(=O)c3ccc(C)cc3)c1C(=O)C2=O,-9%,2%,-11,-33%,x,x
CNCCCOc1ccc(Cl)cc1C(C)(C)C,-8%,u,23,45µM*,14µM*,32µM*
Nc1c(C(=O)NCCc2ccccc2)nnn1CC(=O)Nc1ccc(Cl)cc1,x,-7%,x,-31%,-8%[59 µM],10%[57.1 µM]
CCn1ccc2cc(S(=O)(=O)N3CCC(C(=O)NCc4ccc(F)cc4)CC3)ccc21,x,22%[57 µM],x,-7%,3%[59 µM],0%
COC(=O)c1cc2sc(Cl)cc2n1Cc1nc(-c2ccccc2F)oc1C,x,24%,x,-1%,-20%[59 µM],1%
CCCNC(=S)N1CCN(CC)CC1,-13%,-53%,-11,1.8µM*,10µM*,50µM*
CCOC(=O)c1ccccc1N/C=C/C(=O)c1cccs1,3%,85%,1,16%,32µM*,18%
O=C(Nc1cccc(NC(=O)c2cncc(Br)c2)c1)c1cncc(Br)c1,-9%,44%,-24,-9%,45µM*,-4%
Cc1c(C(=O)Nc2ccc3c4c(cccc24)CC3)cccc1[N+](=O)[O-],27µM*,8%,1,-18%,-8%[59 µM],15%
CCOC(=O)NCc1ccc2[nH]c(C)cc2c1,-19%,-7%,-2,u,u,-37%
Cc1ccc2nc(-c3ccc(Cl)s3)c(Nc3ccc4c(c3)OCCO4)n2c1,x,-5%,x,-27%,-8%[59 µM],-13%
